Measured values from publication PMC4336329 (PLoS ONE, 2015).
Out of some 310,000 compounds screened, about 14,000 (4.5%) showed an effect of 50% or more. Effects have a minus sign here. The full list was thinned out, with strong results kept by preference.

These compounds were tested against human ether-à-go-go-related gene (hERG) potassium channel (human, UniProt Q12809) (assay: primary screen, population patch clamp on CHO cells stably expressing hERG; higher = less effect of the substance).
human ether-à-go-go-related gene (hERG) potassium channel, sequence (Q12809 whole entry, looked up): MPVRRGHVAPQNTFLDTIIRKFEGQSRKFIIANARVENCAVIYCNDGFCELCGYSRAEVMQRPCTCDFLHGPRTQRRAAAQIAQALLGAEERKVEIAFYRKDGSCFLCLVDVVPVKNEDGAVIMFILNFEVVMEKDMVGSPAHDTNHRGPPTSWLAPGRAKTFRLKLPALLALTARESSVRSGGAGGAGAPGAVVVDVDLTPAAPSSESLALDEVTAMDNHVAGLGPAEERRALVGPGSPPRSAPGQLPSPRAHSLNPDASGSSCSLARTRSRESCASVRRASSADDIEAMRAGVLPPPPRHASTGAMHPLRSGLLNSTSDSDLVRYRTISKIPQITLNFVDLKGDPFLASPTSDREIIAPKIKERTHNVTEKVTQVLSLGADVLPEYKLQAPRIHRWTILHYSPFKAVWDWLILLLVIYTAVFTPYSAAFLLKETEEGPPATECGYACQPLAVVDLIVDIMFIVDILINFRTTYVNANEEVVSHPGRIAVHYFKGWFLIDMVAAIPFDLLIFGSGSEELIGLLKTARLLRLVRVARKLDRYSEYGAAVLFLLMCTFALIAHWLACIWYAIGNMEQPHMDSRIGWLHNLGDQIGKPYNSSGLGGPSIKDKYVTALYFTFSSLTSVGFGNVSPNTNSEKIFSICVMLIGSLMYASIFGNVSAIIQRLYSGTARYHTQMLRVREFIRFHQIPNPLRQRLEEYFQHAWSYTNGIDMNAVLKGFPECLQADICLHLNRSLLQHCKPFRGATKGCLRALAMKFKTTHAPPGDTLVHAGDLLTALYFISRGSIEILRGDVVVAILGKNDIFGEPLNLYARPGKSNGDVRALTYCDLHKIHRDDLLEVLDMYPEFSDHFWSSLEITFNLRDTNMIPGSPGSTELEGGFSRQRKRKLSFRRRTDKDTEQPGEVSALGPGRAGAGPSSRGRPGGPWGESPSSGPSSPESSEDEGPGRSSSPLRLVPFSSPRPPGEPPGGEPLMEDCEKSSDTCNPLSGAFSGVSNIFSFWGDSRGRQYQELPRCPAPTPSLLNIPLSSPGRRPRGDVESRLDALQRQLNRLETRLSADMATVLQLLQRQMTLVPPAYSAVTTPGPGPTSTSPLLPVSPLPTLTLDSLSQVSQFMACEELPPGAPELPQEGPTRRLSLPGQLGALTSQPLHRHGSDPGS
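Further: peak tail current of the secondary pulse compared with the same well before compound.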

Compound	hERG current change (%, negative = inhibition) at 10uM [%]
C#CCOCCOCCOCCNc1nc(N2CCN(C(=O)[C@H]([C@@H](C)CC)n3cc([C@@H](N)CO)nn3)CC2)nc(N2CCN(C(=O)[C@H]([C@@H](C)CC)n3cc([C@@H](N)CC(C)C)nn3)CC2)n1.Cl	7.34
CC(C)C(=O)NC(c1ccco1)c1c(O)ccc2ccccc12 (stereo not drawn)	14.1
C/C(=N/NC(=O)CN1CCN(S(=O)(=O)c2ccc(C)cc2)CC1)c1ccco1	-53.7
CN1C2CCC1CC(OC(=O)c1ccc(Cl)cc1)C2.Cl (stereo not drawn)	-48.9
Cc1nc([N+](=O)[O-])c(N2CCN(C)CC2)n1Cc1ccccc1	-10.4
COCCn1c(-c2ccc(F)cc2)nc2cccnc21	12.1
NC(=S)N/N=C\c1c(OCc2ccccc2Cl)ccc2ccccc12	-2.61
CCOc1ccc(CN2CCC(C(=O)Nc3cccc(-c4ccn[nH]4)c3)CC2)cc1Cl	-62.3
CC(=O)Nc1ccc(C(=O)NN2C(=O)c3ccccc3C2=O)cc1	7.29
CCN(CC)S(=O)(=O)c1cccc(-c2cn3cc(C)ccc3n2)c1	-9.87
O=C(O)C1=C[C@@H](C2CCCCC2)C[C@@H](OCCCCO)O1	9.42
NC(=O)CSc1nc2c(sc3ccccc32)c(=O)n1CCCN1CCOCC1	-52.8
CN(CCC#N)C(=O)COC(=O)c1ccccc1OCc1ccccc1Cl	1.72
O=C(c1ccco1)c1cn(CC(=O)N2CCCCC2)c2ccccc12	-6.34
CN1CCC(N(C)c2nc(-c3ccccc3)nc3ccccc23)CC1	-70.4
Cc1cc(=O)n2c3ccccc3n(CC(O)CN3CCN(CCO)CC3)c2c1C#N (stereo not drawn)	-16
COc1ccc(/C=C2\CCc3ccccc3C2=O)cc1Cn1cccn1	2.14
Cc1ccccc1N1CCN(C(=O)c2ccccc2NC(=O)c2ccccc2C(=O)O)CC1	6.78
CN(C)C=O.NS(=O)(=O)c1cccc(NC(=O)CSc2nc3nc(-c4cccs4)cc(C(F)(F)F)c3c(=O)[nH]2)c1	7.85
COc1ccc(NC(=O)CSc2ncn[nH]2)c([N+](=O)[O-])c1	-4.71
CC(NCCc1ccc(O)cc1)C(O)c1ccc(O)cc1.Cl (stereo not drawn)	5.08

Compound	hERG current change (%, negative = inhibition) at 10uM [%]
COc1cccc(CN2CCN(Cc3cccc4nonc34)CC2CCO)c1 (stereo not drawn)	-66.3
O=C(NC1CCCCC1)c1n[nH]c2c1CCCCC2	2.43
Cc1nc2ccccc2n1C1CCN(CC(=O)Nc2ccccc2Br)CC1	-25
COCCN(C(=O)Nc1ccccc1OC)c1nc2ccccc2s1	19.9
CN(CC(=O)Nc1cccc(F)c1)C(=O)c1ccc(N2CCCCCC2)c([N+](=O)[O-])c1	17.9
CCNS(=O)(=O)c1cc(-c2nnc(OC)c3ccccc23)ccc1C	-37.3
O=C(CCc1nc2sc3c(c2c(=O)[nH]1)CCCC3)Nc1ccccc1Cl	7.93
Cc1cn(S(=O)(=O)c2cc(Br)ccc2Br)cn1	1.08
Cc1cc(C=O)c(C)n1-c1ccc(Oc2ccc([N+](=O)[O-])cn2)cc1	-56.7
CCOC(=O)c1cc(-c2cccs2)nc2c1c(C)nn2-c1ccccn1	17.2
CS(=O)(=O)c1ccc(C(=O)OCC(=O)NC2CCS(=O)(=O)C2)cc1[N+](=O)[O-] (stereo not drawn)	10.3
Fc1ccc(NC(=S)NCCc2ccccc2)c(F)c1F	-1.12
COc1ccc(CCNC(=O)c2cc3c(=O)n4ccccc4nc3n(CCCN3CCOCC3)c2=N)cc1OC	-75.1
O=C1NCCCc2nc(Oc3ccccc3)sc21	0.239
Cc1noc(C)c1COc1ccccc1C(=O)NC(C)c1ccc(Cl)cc1 (stereo not drawn)	-55.8
Cc1nnc(SCC(=O)Nc2ccc3c(c2)OCO3)n(N)c1=O	11.3
NC(=S)N/N=C/c1ccc([N+](=O)[O-])cc1	-8.06
Cc1ccccc1NC1=NS(=O)(=O)c2ccccc21	4.25
Cc1ccc(NN2C(=O)C=CC2=O)cc1	0.632
CC(C)NC(=O)CSCc1ccccc1Cl	12.9
O=c1c2ccccc2ncn1-c1ccc([N+](=O)[O-])cc1[N+](=O)[O-]	10.7

Compound	hERG current change (%, negative = inhibition) at 10uM [%]
CS(=O)(=O)c1ccc([C@@H](O)[C@@H](CF)NC(=O)C(Cl)Cl)cc1	-5.39
CC(=O)OC/C=C(\C)CCC=C(C)C	-0.25
O=[N+]([O-])c1ccc(S(=O)(=O)N2CCN(c3ccnc4cc(Cl)ccc34)CC2)cc1	-73.5
CCOC(=O)c1ccc(NS(=O)(=O)c2c(C)[nH]c(C)c2C(=O)N2CCCCC2)cc1	7.73
N=c1c(C(=O)NCc2ccc(F)cc2)cc2c(=O)n3ccccc3nc2n1CC1CCCO1 (stereo not drawn)	-77.4
C[C@@H]1CC[C@@]23COC(=O)C2=CCC[C@@H]3[C@@]1(C)CC/C(=C/CO)CO	-6.27
CCCn1cc(CN2CCC(n3nccc3NC(=O)c3ccccc3)CC2)c(C)n1	-11
CN1CCN(c2nc3ccccn3c(=O)c2/C=C(\C#N)S(=O)(=O)c2ccccc2)CC1	-24.9
Cc1ccc2c(c1)C1CN(C)CCC1N2C(=O)Cc1cccs1.Cl (stereo not drawn)	-46.9
CCOC(=O)N1CCN(c2nnc(-c3ccccc3)c3ccccc23)CC1	-22
O=C(Nc1ccccc1)NC(Cc1ccc(O)cc1)C(=O)O (stereo not drawn)	17.4
O=C(Nc1ccccc1OC(F)F)c1cc2c(s1)CCC2	-16.4
CCCCN1C(N)=NC[C@@H]1Cc1ccccc1	0.376
CC(=O)c1cnc2n(c1=O)CCS2	27.8
CCOc1ncccc1C(=O)NNC(=O)c1ccc(NS(=O)(=O)c2cccs2)cc1	13
Cc1ccc(NC(=O)CN2CCN(CCN=CC3=C(O)CC(c4ccc(C)cc4)CC3=O)CC2)cc1 (stereo not drawn)	-45.3
CCc1c(O)nc(SCC(=O)Nc2nc3ccccc3s2)n(-c2ccc(C)cc2)c1=O	-17.8
O=C(O)CCn1c2c(c3ccccc31)CCCC2	25.3
O=c1c2ccccc2nc2c3ccccc3c(NCc3cccnc3)nn12	-25.5
Cc1oc(-c2ccc(Cl)cc2)nc1CN1CCC(C(=O)NCCCN2CCCC(C)C2)CC1 (stereo not drawn)	-16.5
COCCCN1C(=O)/C(=C\c2cccs2)C(C(=O)OC)=C1C	-31.9

Compound	hERG current change (%, negative = inhibition) at 10uM [%]
Cc1cccc(NC(=O)CCN2CCN(C)CC2)c1.Cl	6.48
O=[N+]([O-])c1ccc(N2CCN(c3ccccc3)CC2)nc1	4.96
Cc1ccccc1C(OCC(O)CN1CCC(C(N)=O)CC1)c1ccccc1 (stereo not drawn)	-59.3
O=C(c1ccc2c(c1)OCO2)C1CCCN(CC2CCCCC2)C1 (stereo not drawn)	-71.8
O=C(O)c1ccc(CS(=O)(=O)c2c(Cl)cccc2Cl)o1	19
O=S(=O)(c1ccc(Br)s1)N1CCN(c2ncccn2)CC1	-3.42
COC(C(=O)Nc1ccnn1C1CCN(Cc2ccc(Cl)s2)CC1)c1ccccc1 (stereo not drawn)	-5.29
O=C(CN(C1CCCCC1)S(=O)(=O)c1ccc(Cl)cc1)NCCCO	-25.8
Cc1nc2ccccc2nc1CSc1nncs1	5.39
Cc1ccc(COC(=O)c2cc([N+](=O)[O-])ccc2N2CCOCC2)cc1	-53.7
Cc1oc(-c2ccc(Cl)cc2)nc1CN1CCC(C(=O)NCc2cccs2)CC1	-61.5
Cc1ccc(N2CC(C(=O)OCC(=O)C(C)(C)C)CC2=O)cc1 (stereo not drawn)	-4.69
NC(=O)c1ccsc1NC(=O)COC(=O)c1cnccn1	2.13
O=C(CCC1CCCC1)NCCS(=O)(=O)N1CCN(c2ccccc2)CC1	-12.9
CCOC(=O)C1(Cc2cccc(OC)c2)CCN(Cc2cccn2-c2ccccn2)CC1	-74.8
C#Cc1cccc(C(=O)N2CCCC(C(=O)c3ccc(OC)cc3C)C2)c1 (stereo not drawn)	-6.8
COc1ccc(C(=O)NCC(=O)OCC(=O)Nc2ncc(Cl)cc2Cl)cc1[N+](=O)[O-]	-37.3
O=C(COc1ccccc1)Nc1cc2c3c(c1)CC(=O)N3CCC2	-36
